These results are taken from PubChem BioAssay (Tox21).

Records with an inconclusive call do not appear. The source made the active and inactive calls. Unless noted, calls come from the whole dose curve; as a rule, active = well fitted curve in the direction sought with a large enough effect in the repeat runs; inconclusive = weak or mixed curves; inactive = no such curve, though single readings can be large; an effect the other way counts as inactive or inconclusive.

Assay [1] can be described thus: A CellTox Green Cytotoxicity Assay to monitor cytotoxicity in HepG2 cells - 0 hour (AID 1224882). Note: nearly all actives have a fitted effect of over 35% in size. The essentials:
(§1)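 Real-time, homogeneous cytotoxicity readout: dead-cell DNA staining by CellTox Green in HepG2 monolayers, fluorescence measured at timed intervals up to 40 h of continuous compound exposure.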

Assay [2] in a line: A CellTox Green Cytotoxicity Assay to monitor cytotoxicity in HepG2 cells - 32 hour (AID 1224883). Note: nearly all actives have a fitted effect of over 50% in size. Note: potency is the fitted concentration of half-maximal effect. The essentials: as §1
Assay [3] is described as follows: qHTS RealTime-Glo MT Cell Viability Assay in HepG2 cells - 16 hour (AID 1224885). Note: nearly all actives have a fitted effect of over 50% in size. Note: potency is the fitted concentration of half-maximal effect. The essentials: (§2)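 qHTS, HepG2, 600 cells/well, RealTime-Glo (NanoLuc + prosubstrate) added with cells; 5 h preincubation; DMSO compound addition; 37 C; luminescence at 0/8/16/24/32/40 h.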
The nature of assay [4]: qHTS RealTime-Glo MT Cell Viability Assay in HEK293 cells - 24 hour (AID 1224886). Note: nearly all actives have a fitted effect of over 50% in size. Note: potency is the fitted concentration of half-maximal effect. The essentials:
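Assay medium contained NanoLuc luciferase plus cell-permeant prosubstrate, added with HEK293 cells at 600 cells/well. After 5 h at 37 C/5% CO2 compounds were added; plates stayed at 37 C for 40 h with serial luminescence reads.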

A short description of assay [5]: qHTS RealTime-Glo MT Cell Viability Assay in HEK293 cells - 8 hour (AID 1224887). Note: nearly all actives have a fitted effect of over 50% in size. Note: potency is the fitted concentration of half-maximal effect. The essentials:
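Nonlytic bioluminescent viability monitoring. HEK293 at 600 cells/well with reagent; 5 h settle; compound transfer by pintool; plates held at 37 C and read at set time points.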
(qHTS replaces the single test concentration by a dilution series.)

Assay [6] can be described thus: A CellTox Green Cytotoxicity Assay to monitor cytotoxicity in HepG2 cells - 8 hour (AID 1224890). Note: nearly all actives have a fitted effect of over 45% in size. Note: potency is the fitted concentration of half-maximal effect. The essentials:
as §1

A short description of assay [7]: qHTS assay to identify small molecule antagonists of the estrogen receptor alpha (ER-alpha) signaling pathway using the BG1 cell line in the presence of 0.1 nM 17-beta-estradiol - cell viability counter screen (AID 1259241). Note: nearly all actives have a fitted effect of over 40% in size. Note: potency is the fitted concentration of half-maximal effect. The essentials:
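The cell line endogenously expresses full-length ER-alpha and carries four EREs driving luciferase. Cells are cultured 5 days hormone-free, treated 22 hr with compounds and 0.1 nM estradiol, then viability is read by fluorescence.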

The target in assay [8] is Estrogen receptor (Homo sapiens) (UniProt P03372). Put plainly: qHTS assay to identify small molecule antagonists of the estrogen receptor alpha (ER-alpha) signaling pathway using the BG1 cell line in the presence of 0.1 nM 17-beta-estradiol (AID 1259244). Note: nearly all actives have a fitted effect of over 50% in size. Note: potency is the fitted concentration of half-maximal effect. The essentials: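 After 5 days in hormone-depleted medium (charcoal-stripped serum, no phenol red), VM7Luc4E2 cells were seeded, incubated 24 h, then co-treated with compound and 0.1 nM (final) estradiol for 22 h before luminescence detection.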
Chain of Estrogen receptor (Homo sapiens) (P03372 whole entry, looked up): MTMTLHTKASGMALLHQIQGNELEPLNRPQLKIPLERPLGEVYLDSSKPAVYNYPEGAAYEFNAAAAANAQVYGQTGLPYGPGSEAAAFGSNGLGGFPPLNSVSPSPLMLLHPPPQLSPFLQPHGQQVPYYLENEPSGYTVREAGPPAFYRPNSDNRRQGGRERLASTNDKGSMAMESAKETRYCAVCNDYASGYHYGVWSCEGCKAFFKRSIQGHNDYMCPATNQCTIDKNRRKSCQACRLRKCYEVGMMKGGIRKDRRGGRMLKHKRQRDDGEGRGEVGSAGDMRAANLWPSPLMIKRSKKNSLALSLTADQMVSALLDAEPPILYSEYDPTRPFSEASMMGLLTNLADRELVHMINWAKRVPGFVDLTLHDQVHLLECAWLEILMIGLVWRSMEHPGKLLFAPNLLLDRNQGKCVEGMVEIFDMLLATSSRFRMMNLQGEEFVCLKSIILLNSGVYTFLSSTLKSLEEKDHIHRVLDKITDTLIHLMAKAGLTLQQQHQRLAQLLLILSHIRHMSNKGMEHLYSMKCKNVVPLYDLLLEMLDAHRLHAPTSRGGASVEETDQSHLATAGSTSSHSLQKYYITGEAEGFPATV

A short description of assay [9]: qHTS assay to identify small molecule HDAC inhibitors (AID 1259364). Note: nearly all actives have a fitted effect of over 45% in size. Note: potency is the fitted concentration of half-maximal effect. The essentials:
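Homogeneous cell-based luminescent assay of endogenous class I/II HDAC activity; HCT-116 cells, 2 h compound exposure, 30 min HDAC-Glo development at RT.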

The nature of assay [10]: qHTS assay to identify small molecule HDAC inhibitors - cell viability counter screen (AID 1259365). The essentials:
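Viability readout: CellTiter-Glo luminescence. Wild-type HCT-116 cells, 2hr compound treatment following overnight attachment at 37 C.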

Assay [11] in a line: qHTS assay to identify small molecule agonists of the sonic hedgehog signaling (Shh) pathway - cell viability counter screen (AID 1259366). Note: nearly all actives have a fitted effect of over 50% in size. Note: potency is the fitted concentration of half-maximal effect. The essentials:
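Viability measured fluorometrically (CellTiter-Fluor, 1hr, 37C) in 3T3 Gli1-Luc reporter cells after 23hr compound exposure within a 24hr incubation at 37C/5% CO2.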

The nature of assay [12]: qHTS assay to identify small molecule agonists of the sonic hedgehog signaling (Shh) pathway (AID 1259368; calls by dose curve;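 note: NIH/3T3-derived 3T3Gli1-Luc cells carrying a stable Gli1-driven firefly luciferase reporter; series mostly up to about 92 µM; nearly all actives have a fitted effect of over 15% in size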). The essentials:
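Steps: seed 3T3 Gli1-Luc cells, incubate 4 hr at 37 C, pin-transfer compounds in DMSO alongside a positive control, incubate 24 hr, add luciferase detection reagent, wait 30 min at room temperature, read luminescence.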

Assay [13] in a line: qHTS assay to identify small molecule antagonists of the sonic hedgehog signaling (Shh) pathway (AID 1259369; calls by dose curve; note: nearly all actives have a fitted effect of over 45% in size; note: potency is the fitted concentration of half-maximal effect). The essentials: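 Inhibition of Shh signalling is measured as reduced Gli1-response-element firefly luciferase output in an NIH/3T3-derived stable reporter clone stimulated with conditioned medium for 24hr.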
A short description of assay [14]: A CellTox Green Cytotoxicity Assay to monitor cytotoxicity in HEK293 cells - 16 hour (AID 1224888). Note: nearly all actives have a fitted effect of over 35% in size. Note: potency is the fitted concentration of half-maximal effect. The essentials: (§3)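 Cytotoxicity was tracked continuously in HEK293 cells by a DNA-binding dye excluded from viable cells. Compounds were transferred in DMSO 5 h after seeding; fluorescence was recorded at intervals up to 40 h.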
Assay [15] in a line: qHTS RealTime-Glo MT Cell Viability Assay in HepG2 cells - 0 hour (AID 1224889). Note: nearly all actives have a fitted effect of over 50% in size. The essentials: as §2
The nature of assay [16]: qHTS assay to identify small molecule antagonists of the androgen receptor (AR) signaling pathway using the MDA cell line in the presence of 0.5 nM R1881 - cell viability counter screen (AID 1259242). Note: nearly all actives have a fitted effect of over 45% in size. Note: potency is the fitted concentration of half-maximal effect. The essentials: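 Cytotoxicity toward MDA-kb2 cells is measured by CellTiter-Fluor live-cell protease fluorescence after 16 hr compound exposure at 37C in the presence of 0.5 nM R1881 stimulator.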

The nature of assay [17]: qHTS assay to identify small molecule antagonists of the sonic hedgehog signaling (Shh) pathway - cell viability counter screen (AID 1259367). Note: nearly all actives have a fitted effect of over 55% in size. Note: potency is the fitted concentration of half-maximal effect. The essentials:
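NIH/3T3-derived Gli1-Luc reporter cells (2,000 per well) rested 4 hr at 37 C, then received DMSO compounds plus conditioned medium. After 23 hr of treatment, CellTiter-Fluor was added for 1 hr at 37C and fluorescence read.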

The nature of assay [18]: A CellTox Green Cytotoxicity Assay to monitor cytotoxicity in HEK293 cells - 8 hour (AID 1224884). Note: nearly all actives have a fitted effect of over 35% in size. Note: potency is the fitted concentration of half-maximal effect. The essentials:
as §3

The target of assay [19] is Androgen receptor (Homo sapiens) (UniProt P10275). As to the kind of experiment: qHTS assay to identify small molecule antagonists of the androgen receptor (AR) signaling pathway using the MDA cell line in the presence of 0.5 nM R1881 (AID 1259243). Note: nearly all actives have a fitted effect of over 50% in size. Note: potency is the fitted concentration of half-maximal effect. The essentials:
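Steps: seed MDA-kb2 cells, incubate 5 hr at 37C; pin-transfer compounds in DMSO; add R1881 to 0.5 nM final; incubate 16 hr; add ONE-Glo, wait 30 min at room temperature; read luminescence.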

Assay [20] in a line: qHTS assay to identify small molecule phospholipidosis (PLD) inducers (AID 1259344; active = well fitted curve in the direction sought with a large enough effect; an effect the other way counts as inactive or inconclusive). The essentials: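 HepG2 cells on collagen I, attached 4 h at 37 C, were co-treated with compound and LipidTOX Red dye for 24 h at 37 C, then fixed with paraformaldehyde plus Hoechst 33342 and imaged by high-content microscopy for phospholipid accumulation.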

Chain of Androgen receptor (Homo sapiens) (P10275 whole entry, looked up): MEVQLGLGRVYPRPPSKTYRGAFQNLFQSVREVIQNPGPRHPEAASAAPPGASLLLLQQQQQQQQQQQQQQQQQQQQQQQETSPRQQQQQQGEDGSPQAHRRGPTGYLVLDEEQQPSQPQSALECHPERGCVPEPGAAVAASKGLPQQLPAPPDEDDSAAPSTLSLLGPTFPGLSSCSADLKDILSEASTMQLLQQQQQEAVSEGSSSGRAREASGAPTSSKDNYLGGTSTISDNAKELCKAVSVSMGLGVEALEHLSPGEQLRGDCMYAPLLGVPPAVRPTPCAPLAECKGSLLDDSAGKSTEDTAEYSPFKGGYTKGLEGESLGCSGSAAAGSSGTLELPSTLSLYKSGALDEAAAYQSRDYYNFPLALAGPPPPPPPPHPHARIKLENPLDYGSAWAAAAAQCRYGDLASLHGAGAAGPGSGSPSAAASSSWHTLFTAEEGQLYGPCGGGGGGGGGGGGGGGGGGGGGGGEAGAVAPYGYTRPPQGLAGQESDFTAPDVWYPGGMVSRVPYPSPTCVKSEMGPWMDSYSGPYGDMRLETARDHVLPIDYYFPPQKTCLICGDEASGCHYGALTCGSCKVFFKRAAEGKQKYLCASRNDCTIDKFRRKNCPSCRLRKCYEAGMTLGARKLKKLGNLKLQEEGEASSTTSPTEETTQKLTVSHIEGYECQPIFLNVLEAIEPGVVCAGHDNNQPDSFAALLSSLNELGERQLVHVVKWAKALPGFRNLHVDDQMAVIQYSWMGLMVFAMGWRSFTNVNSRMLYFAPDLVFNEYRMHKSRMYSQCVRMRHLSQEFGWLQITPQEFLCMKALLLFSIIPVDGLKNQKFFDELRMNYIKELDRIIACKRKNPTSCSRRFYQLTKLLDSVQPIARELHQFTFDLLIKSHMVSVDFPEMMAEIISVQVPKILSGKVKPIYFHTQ

As to `O[C@@H](c1cc(C(F)(F)F)nc2c(C(F)(F)F)cccc12)[C@H]1CCCCN1`, the Potency result in assay [1], in [7], in [8], in [9], in assay [10] and in [12] was “inactive” throughout. In addition, the Potency in [2] was 19 µM (active); in assay [3] it was 21.3 µM (active); in assay [4], 7.56 µM (active); in assay [5], 7.56 µM (active); in assay [6], 26.8 µM (active); in assay [11], 29.8 µM (active). In assay [13], the Potency is 23.7 µM (active).

For the molecule `CC(=O)Oc1ccc(C2(c3ccc(OC(C)=O)cc3)C(=O)Nc3ccccc32)cc1`, the Potency entry in assay [1], in [2], in [3], in assay [4], in [5] and in assay [14] was “inactive” in each case. For the same molecule, the Potency result in assay [15], in [6], in assay [16], in assay [10], in assay [17] and in assay [12] was “inactive” each time. Besides, the Potency in [8] is 0.168 µM (active).

Consider `CCCCN(C)C`, for which the Potency entry in assay [1], in [18], in assay [3], in assay [4], in assay [5] and in [14] was “inactive” in each case. For the same molecule, the Potency entry in assay [15], in assay [6], in assay [7], in assay [16], in assay [19] and in [8] was “inactive” throughout. The Potency entry in assay [9], in assay [10], in assay [11], in [17] and in [12] was “inactive” each time.

As to `O=C1C=CC(=O)N1c1ccccc1`, the Potency entry in assay [1], in [15] and in [12] was “inactive” in each case. Besides, the Potency is 24.5 µM (active) in assay [18]; 15.5 µM (active) in [3]; 12.3 µM (active) in [4]; 43.6 µM (active) in assay [5]; 13.8 µM (active) in assay [14]; 34.7 µM (active) in [6]. Besides, the Potency is 61.1 µM (active) in assay [7]; 61.1 µM (active) in [16]; 30.6 µM (active) in assay [19]; 61.1 µM (active) in [8]; 27.3 µM (active) in assay [9]; 9.69 µM (active) in [11]. Further, the figures for the Potency in assay [17] and in assay [13] were 12.2 µM (active) and 6.11 µM (active), respectively.

In the case of `C[Si](C)O[Si](C)C`, the Potency result in assay [1], in assay [18], in [3], in assay [4], in [5] and in assay [14] was “inactive” throughout. The Potency entry in [15], in assay [6], in assay [7], in assay [16], in assay [19] and in assay [8] was “inactive” throughout. In addition, the Potency entry in assay [9], in [10], in assay [11], in [17], in assay [12] and in assay [13] was “inactive” each time.

Turning to `C=C[C@](C)(O)CC[C@@H]1[C@@]2(C)CCCC(C)(C)[C@@H]2CC[C@@]1(C)O`, the Potency entry in assay [1], in assay [15], in assay [7], in assay [16], in assay [9] and in [10] was “inactive” throughout. Further, in [12], the Potency result is “inactive”. The Potency in assay [2] is 49 µM (active); in assay [3], 49 µM (active); in assay [4] it was 21.9 µM (active); in assay [6] it was 54.9 µM (active); in [8], 61.1 µM (active); in assay [13] it was 61.1 µM (active).

With `CCN(CC)CCNc1ccc(CO)c2sc3ccccc3c(=O)c12`, the Potency result in assay [1], in assay [14], in assay [15], in assay [6], in assay [8] and in assay [20] was “inactive” throughout. Besides, the Potency entry in assay [9], in [10] and in assay [12] was “inactive” in each case. Further, the Potency is 13.4 µM (active) in assay [2], 23.9 µM (active) in assay [3], 16.9 µM (active) in [4] and 13.3 µM (active) in assay [13].

As for `O=C(O)Cc1ccc(OCCNC[C@H](O)c2ccccc2)cc1`, the Potency entry in assay [1], in assay [2], in assay [3], in assay [4], in assay [5] and in [14] was “inactive” in each case. The Potency result in assay [15], in assay [6], in assay [7], in [19], in [8] and in [9] was “inactive” each time. Besides, the Potency result in assay [10], in assay [11] and in [12] was “inactive” throughout.
